A number with no mark means an inactive call. Entries that show only a call come without a potency. Activity calls are given as the source filed them. Unless noted, the call rests on the fitted dose curve; in most records, active means well fitted curve in the direction sought with a large enough effect in the repeat runs; inconclusive means weak or mixed curves; inactive means no such curve, though single readings can be large; an effect the other way counts as inactive or inconclusive.
Columns and labels:
[1] = test system: thyroid hormone receptor (rat, GH3 cells); assay: qHTS assay to identify small molecule agonists of the thyroid receptor (TR) signaling pathway (AID 743066; calls by dose curve)
[2] = target: Estrogen receptor (Homo sapiens) (UniProt P03372); assay: qHTS assay to identify small molecule antagonists of the estrogen receptor alpha (ER-alpha) signaling pathway (AID 743069; active means well fitted curve in the direction sought with a large enough effect in the signal ratio in the repeat runs, not every such curve was filed as active; inconclusive means weak or mixed curves, or effect the other way; inactive means no such curve, though single readings can be large or run the other way; the % refers to the signal ratio; further: potency means the concentration at half of the fitted maximal effect)
Estrogen receptor (Homo sapiens), sequence (P03372 whole entry, looked up): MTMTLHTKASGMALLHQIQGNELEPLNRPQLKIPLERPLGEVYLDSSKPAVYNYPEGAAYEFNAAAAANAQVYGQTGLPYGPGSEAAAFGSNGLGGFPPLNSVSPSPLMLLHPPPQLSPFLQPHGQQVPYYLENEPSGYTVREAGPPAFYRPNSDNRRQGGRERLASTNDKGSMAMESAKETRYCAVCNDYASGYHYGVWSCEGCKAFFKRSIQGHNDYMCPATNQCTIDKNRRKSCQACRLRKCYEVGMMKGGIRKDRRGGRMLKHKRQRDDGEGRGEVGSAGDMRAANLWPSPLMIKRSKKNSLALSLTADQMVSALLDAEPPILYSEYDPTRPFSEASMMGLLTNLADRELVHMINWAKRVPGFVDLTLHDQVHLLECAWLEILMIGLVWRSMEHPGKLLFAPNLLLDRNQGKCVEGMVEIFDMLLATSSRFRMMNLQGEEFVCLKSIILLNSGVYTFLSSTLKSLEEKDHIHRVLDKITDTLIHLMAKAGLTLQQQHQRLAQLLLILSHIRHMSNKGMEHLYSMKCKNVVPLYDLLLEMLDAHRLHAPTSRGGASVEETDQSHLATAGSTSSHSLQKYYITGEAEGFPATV
In short: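 HEK293 ER-alpha-UAS-bla GripTite cells, held overnight in 2% charcoal-stripped FBS, 5,000 cells/well, preincubated 4 h, then compound plus 17beta-estradiol for 18 h at 37C. Beta-lactamase read by LiveBLAzer B/G FRET substrate, 2 h at room temperature.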

[3] = qHTS assay to identify small molecule antagonists of the estrogen receptor alpha (ER-alpha) signaling pathway - cell viability counter screen (AID 743074; calls by dose curve;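 further: HEK293 cells carrying ER-alpha-UAS-bla reporter stimulated with 17beta-estradiol; nearly all actives have a fitted effect of over 45% in size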)
[4] = target: Estrogen receptor (Homo sapiens) (UniProt P03372); assay: qHTS assay to identify small molecule agonists of the estrogen receptor alpha (ER-alpha) signaling pathway (AID 743075; calls by dose curve)
[5] = target: Estrogen receptor (Homo sapiens) (UniProt P03372); assay: qHTS assay to identify small molecule agonists of the estrogen receptor alpha (ER-alpha) signaling pathway using the BG1 cell line (AID 743079); conditions: BG1Luc4E2 cells, ERE-luciferase agonist, 22 h; activation: at 70.3 µM (top of the series); further: nearly all actives have a fitted effect of over 20% in size
Aromatase (Homo sapiens) = Aromatase (Homo sapiens) (UniProt P11511); assay: qHTS assay to identify aromatase inhibitors (AID 743083); further: nearly all actives have a fitted effect of over 55% in size; further: potency means the concentration at half of the fitted maximal effect
Aromatase (Homo sapiens), sequence (P11511 whole entry, looked up): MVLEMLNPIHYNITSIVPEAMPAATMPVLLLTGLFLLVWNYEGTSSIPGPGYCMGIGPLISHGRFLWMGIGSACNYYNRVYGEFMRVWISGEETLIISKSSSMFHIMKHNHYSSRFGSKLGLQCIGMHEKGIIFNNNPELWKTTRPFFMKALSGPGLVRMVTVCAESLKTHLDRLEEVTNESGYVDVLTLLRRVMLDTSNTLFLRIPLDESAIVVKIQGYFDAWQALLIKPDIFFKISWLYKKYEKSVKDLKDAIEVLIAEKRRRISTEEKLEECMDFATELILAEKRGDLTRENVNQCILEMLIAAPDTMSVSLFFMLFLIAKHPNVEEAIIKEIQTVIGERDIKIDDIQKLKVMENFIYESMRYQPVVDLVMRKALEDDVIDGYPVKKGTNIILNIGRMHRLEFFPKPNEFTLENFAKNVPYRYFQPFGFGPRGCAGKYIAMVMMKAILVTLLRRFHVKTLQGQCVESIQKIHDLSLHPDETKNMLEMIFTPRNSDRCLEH

[6] = target: Aryl hydrocarbon receptor (Homo sapiens) (UniProt P35869); assay: qHTS assay to identify small molecule that activate the aryl hydrocarbon receptor (AhR) signaling pathway (AID 743085); further: nearly all actives have a fitted effect of over 15% in size; further: potency means the concentration at half of the fitted maximal effect;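 on activation: HG2L7.5c1 human HepG2 liver cells with stably integrated DRE-driven firefly reporter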
Aryl hydrocarbon receptor (Homo sapiens), sequence (P35869 whole entry, looked up): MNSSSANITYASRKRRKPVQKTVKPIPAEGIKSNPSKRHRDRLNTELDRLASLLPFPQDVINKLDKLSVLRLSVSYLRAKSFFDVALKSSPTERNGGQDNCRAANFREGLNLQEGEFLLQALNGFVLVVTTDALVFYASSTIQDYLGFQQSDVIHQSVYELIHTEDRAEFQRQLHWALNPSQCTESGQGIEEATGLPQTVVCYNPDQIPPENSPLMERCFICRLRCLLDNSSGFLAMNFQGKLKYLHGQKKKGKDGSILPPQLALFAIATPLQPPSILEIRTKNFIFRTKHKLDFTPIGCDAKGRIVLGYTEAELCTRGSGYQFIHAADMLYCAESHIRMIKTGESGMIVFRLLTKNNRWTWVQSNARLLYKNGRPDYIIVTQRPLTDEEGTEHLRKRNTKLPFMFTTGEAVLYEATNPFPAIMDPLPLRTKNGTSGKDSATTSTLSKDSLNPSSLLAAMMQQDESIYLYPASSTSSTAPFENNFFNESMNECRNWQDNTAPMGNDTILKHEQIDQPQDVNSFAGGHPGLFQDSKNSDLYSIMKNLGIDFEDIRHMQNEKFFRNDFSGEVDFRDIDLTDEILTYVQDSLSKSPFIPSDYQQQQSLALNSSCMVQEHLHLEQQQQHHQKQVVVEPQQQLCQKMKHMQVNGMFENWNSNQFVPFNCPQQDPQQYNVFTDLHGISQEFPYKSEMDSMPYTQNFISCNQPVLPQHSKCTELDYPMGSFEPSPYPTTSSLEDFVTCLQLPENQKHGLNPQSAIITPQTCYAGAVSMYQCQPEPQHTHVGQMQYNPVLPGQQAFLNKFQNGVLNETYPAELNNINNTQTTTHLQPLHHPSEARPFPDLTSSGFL
In short: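 Reporter assay in engineered HepG2 line HG2L7.5c1, whose plasmid carries twenty dioxin responsive elements upstream of firefly luciferase. Treatment lasted 24 h at 37C; ONE-Glo luminescence gauged induction.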

[7] = target: Peroxisome proliferator-activated receptor gamma (Homo sapiens) (UniProt P37231); assay: qHTS assay to identify small molecule agonists of the peroxisome proliferator-activated receptor gamma (PPARg) signaling pathway (AID 743094; active means well fitted activation curve with a large enough effect in the signal ratio in the repeat runs, not every such curve was filed as active; inconclusive means weak or mixed curves, or effect the other way; inactive means no such curve, though single readings can be large or run the other way; the % refers to the signal ratio)
Peroxisome proliferator-activated receptor gamma (Homo sapiens), sequence (P37231 whole entry, looked up): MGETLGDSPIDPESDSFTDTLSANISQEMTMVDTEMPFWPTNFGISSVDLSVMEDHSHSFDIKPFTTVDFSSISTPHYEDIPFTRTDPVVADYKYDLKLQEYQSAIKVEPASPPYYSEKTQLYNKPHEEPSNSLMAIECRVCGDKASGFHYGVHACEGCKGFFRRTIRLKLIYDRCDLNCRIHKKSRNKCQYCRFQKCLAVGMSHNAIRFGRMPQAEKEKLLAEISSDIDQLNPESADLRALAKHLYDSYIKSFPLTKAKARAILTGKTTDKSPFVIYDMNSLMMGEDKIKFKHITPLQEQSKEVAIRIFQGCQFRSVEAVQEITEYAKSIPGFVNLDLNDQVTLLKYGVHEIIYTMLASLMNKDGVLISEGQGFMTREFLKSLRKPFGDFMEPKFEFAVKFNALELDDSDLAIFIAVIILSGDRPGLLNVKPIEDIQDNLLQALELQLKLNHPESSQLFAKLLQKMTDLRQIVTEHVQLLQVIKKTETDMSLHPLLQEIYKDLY
In short: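 Stably transfected HEK293H cells (GeneBLAzer PPARg UAS-bla) were incubated with test substances for 17 h at 37C after a 5 h pre-incubation; beta-lactamase activity was then detected by FRET substrate fluorescence.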

[8] = qHTS assay to identify small molecule phospholipidosis (PLD) inducers (AID 1259344; active means well fitted curve in the direction sought with a large enough effect; inconclusive means small, poorly fitted or top-dose-only effect, or another doubt; inactive means no such curve, though single readings can be large; an effect the other way counts as inactive or inconclusive)
In short: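 HepG2 cells, 900/well, treated with compound plus LipidTOX Red for 24 h at 37 C; amiodarone positive and DMSO negative controls. Fixed with paraformaldehyde/Hoechst, then high-content imaging scored LipidTOX pit count and integrated intensity per well and per cell.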

[9] = qHTS assay to identify aromatase inhibitors - cell viability counter screen (AID 743084);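 further: cells stimulated with testosterone during compound exposure; nearly all actives have a fitted effect of over 55% in size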; further: potency means the concentration at half of the fitted maximal effect
[10] = qHTS assay to identify small molecule antagonists of the estrogen receptor alpha (ER-alpha) signaling pathway using the BG1 cell line (AID 743080; calls by dose curve;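 further: BG1 cells stimulated with 17beta-estradiol alongside compound; nearly all actives have a fitted effect of over 25% in size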)
In short: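 After 5 days in phenol-red-free 10% charcoal-stripped FBS medium, BG1-Luc-4E2 cells were seeded, left 24 h at 37 C, co-treated with compounds and 17beta-estradiol for 21.5 h, then assayed for viability and luciferase.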

[11] = qHTS assay to identify small molecule antagonists of the estrogen receptor alpha (ER-alpha) signaling pathway using the BG1 cell line - cell viability counter screen (AID 743081);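 further: compound given together with 17beta-estradiol as the ER stimulus; nearly all actives have a fitted effect of over 45% in size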; further: potency means the concentration at half of the fitted maximal effect
[12] = qHTS assay to identify small molecule that activate the aryl hydrocarbon receptor (AhR) signaling pathway - cell viability counter screen (AID 743086); further: nearly all actives have a fitted effect of over 45% in size; further: potency means the concentration at half of the fitted maximal effect
In short: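 HepG2-AhR-luc (HG2L7.5c1) cells, 4000/well, treated 24 h at 37 C with compound; viability measured as CellTiter-Fluor fluorescence after 30 min in the same wells as the luciferase read.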

[13] = qHTS assay to identify small molecule antagonists of the thyroid receptor (TR) signaling pathway - cell viability counter screen (AID 743064); further: potency means the concentration at half of the fitted maximal effect; nearly all actives have a fitted effect of over 50% in size
In short: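 Same-well viability check: GH3.TRE-Luc cells stimulated with 1 nM T3 alongside test compound for 23.5 h, followed by CellTiter-Fluor fluorescence.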

[14] = target: Nuclear receptor subfamily 1 group I member 2 (Rattus norvegicus) (UniProt Q9R1A7); assay: Rat pregnane X receptor (rPXR) activation by small molecules, qHTS assay (AID 1346983); conditions: rPXR luciferase reporter cells, One-Glo luminescence, 24 h; max activation: active compounds read high; further: nearly all actives have a fitted effect of over 20% in size
Nuclear receptor subfamily 1 group I member 2 (Rattus norvegicus), sequence (Q9R1A7 whole entry, looked up): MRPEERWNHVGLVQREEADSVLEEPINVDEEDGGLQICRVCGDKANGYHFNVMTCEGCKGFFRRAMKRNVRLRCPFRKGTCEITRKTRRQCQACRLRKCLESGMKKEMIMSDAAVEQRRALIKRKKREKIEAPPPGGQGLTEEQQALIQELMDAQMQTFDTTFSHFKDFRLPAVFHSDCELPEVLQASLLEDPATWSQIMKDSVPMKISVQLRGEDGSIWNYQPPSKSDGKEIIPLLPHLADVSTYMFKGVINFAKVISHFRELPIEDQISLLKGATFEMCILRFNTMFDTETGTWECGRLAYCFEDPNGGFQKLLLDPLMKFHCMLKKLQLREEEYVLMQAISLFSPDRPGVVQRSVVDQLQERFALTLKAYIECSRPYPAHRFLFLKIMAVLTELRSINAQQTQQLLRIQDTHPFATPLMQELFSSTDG
In short: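 Cell-based rPXR activation assay: rPXR cells, 2,000 per well, rested 5hr at 37 C, then exposed to compounds in DMSO for 24 hr at 37 C. Luciferase activity read by One-Glo luminescence after 30 min at room temperature.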

[15] = target: Nuclear receptor subfamily 1 group I member 2 (Homo sapiens) (UniProt O75469); assay: CYP3A4 induction through human pregnane X receptor (PXR) by small molecules, qHTS assay (AID 1346984); further: potency means the concentration at half of the fitted maximal effect; nearly all actives have a fitted effect of over 40% in size
In short: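 DPX-2 reporter cells; 24h cpd, 37C; Luciferin-IPA 3uM final x3h; One-Glo 30 min RT; lumi read.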

[16] = target: Nuclear receptor subfamily 1 group I member 2 (Homo sapiens) (UniProt O75469); assay: Human pregnane X receptor (PXR) activation by small molecules, qHTS assay (AID 1346985); further: potency means the concentration at half of the fitted maximal effect; nearly all actives have a fitted effect of over 40% in size
In short: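 DPX-2 cells (HepG2 co-transfected with a PXR response element and a CYP3A4-promoter luciferase construct) were seeded at 2,000 per well, rested 5 hr at 37C, then exposed to DMSO-dissolved compounds for 24 hr. Activation was read as luciferase luminescence.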

Compound	Potency [1]	Potency [2]	Potency [3]	Potency [4]	Potency [5]	Potency (Aromatase (Homo sapiens))	Potency [6]	Potency [7]	Potency [8]	Potency [9]	Potency [10]	Potency [11]	Potency [12]	Potency [13]	max activation [14] [%]	Potency [15]	Potency [16]	PLD induction [8]
CC(CN(C)C)CN1c2ccccc2S(=O)(=O)c2ccccc21 (configuration not stated)	inactive	inactive	inactive	inactive	inactive	inactive	inactive	inactive	inactive	–	–	–	–	–	–	–	–	–
CCOC(=O)CCC(=O)O[C@H]1[C@H](O[C@@H]2[C@@H](C)[C@H](O[C@H]3C[C@@](C)(OC)[C@@H](O)[C@H](C)O3)[C@@H](C)C(=O)O[C@H](CC)[C@@](C)(O)[C@H](O)[C@@H](C)C(=O)[C@H](C)C[C@@]2(C)O)O[C@H](C)C[C@@H]1N(C)C	–	inactive	inactive	inactive	inactive	inactive	inactive	inactive	inactive	inactive	–	–	–	–	–	–	–	–
CC(O)[C@@H]1NC(=O)[C@H](CCCCN)NC(=O)[C@@H](Cc2c[nH]c3ccccc23)NC(=O)[C@H](Cc2ccccc2)NC(=O)[C@@H](NC(=O)[C@H](N)Cc2ccccc2)CSSC[C@@H](C(=O)N[C@H](CO)[C@@H](C)O)NC1=O (some centres not stated)	–	–	inactive	inactive	–	inactive	inactive	inactive	inactive	inactive	inactive	inactive	inactive	–	–	–	–	–
CCCCC(F)(F)[C@@]1(O)CC[C@H]2[C@@H](CC(=O)[C@@H]2CCCCCCC(=O)O)O1	–	–	inactive	–	inactive	–	inactive	–	inactive	inactive	inactive	inactive	inactive	–	–	–	–	–
COc1cc(Br)c(C[N+]2(CCOCCC3CCC4CC3C4(C)C)CCOCC2)cc1OC (configuration not stated)	–	inactive	inactive	inactive	inactive	–	inactive	inactive	inactive	inactive	inactive	inactive	inactive	–	–	–	–	–
CN(CC(=O)N1CCOCC1)Cc1c(Cl)cccc1NC(=O)c1ccccc1	–	–	inactive	inactive	inactive	–	13.3 µM (active)	inactive	inactive	inactive	inactive	inactive	–	–	–	–	–	–
CN(C)CCC=C1c2ccccc2C(C)(C)c2ccccc21	–	inactive	–	–	inactive	–	inactive	–	–	inactive	inactive	inactive	–	13.3 µM (active)	6.91	22.4 µM (active)	25.1 µM (active)	–
CN1CCc2c(c3ccccc3n2Cc2ccccc2)C1	inactive	–	–	–	–	inactive	inactive	inactive	inactive	inactive	–	inactive	inactive	–	–	–	–	–
CCC(CN)CC(C)CCNCC(O)CNCC(C)CC(CC)CN (configuration not stated)	–	inactive	inactive	inactive	inactive	inactive	inactive	inactive	–	inactive	–	inactive	inactive	–	–	–	–	-0.745% [at 7.66 µM]
CCC[C@@]1(CCc2ccccc2)CC(O)=C([C@H](CC)c2cccc(NS(=O)(=O)c3ccc(C(F)(F)F)cn3)c2)C(=O)O1	inactive	–	inactive	–	–	inactive	–	–	–	inactive	–	inactive	inactive	–	–	–	–	-4.07% [at 7.66 µM]
CN1CC(O)c2cc(N=NC(N)=O)c(O)cc21 (configuration not stated)	–	inactive	inactive	inactive	inactive	inactive	inactive	inactive	inactive	–	inactive	inactive	–	–	–	–	–	–
CO[C@H]1C=CO[C@@]2(C)Oc3c(C)c(O)c4c(O)c(c(/C=N/N5CCN(C6CCCC6)CC5)c(O)c4c3C2=O)NC(=O)/C(C)=C\C=C[C@H](C)[C@H](O)[C@@H](C)[C@@H](O)[C@@H](C)[C@H](OC(C)=O)[C@@H]1C	–	19 µM [inconclusive] (active)	inactive	inactive	–	33.5 µM (active)	inactive	–	inactive	23.7 µM (active)	–	26.6 µM (active)	26.6 µM (active)	–	–	–	–	–
CN[C@@H]1CCc2[nH]c3ccc(C(N)=O)cc3c2C1	inactive	–	inactive	–	–	inactive	inactive	inactive	–	inactive	–	inactive	inactive	–	–	–	–	-1.34% [at 1.53 µM]
COc1ccc(CCNCC(O)COc2cccc(C)c2)cc1OC (configuration not stated)	inactive	–	inactive	inactive	inactive	inactive	inactive	inactive	inactive	inactive	inactive	inactive	inactive	–	–	–	–	–

— PubChem BioAssay (Tox21)
